Reference: a collection of fitness landscapes (doi:10.1016/j.celrep.2020.107928)
The full ranking holds about 81,000 sequences; the median of “one-hybrid fitness for binding NBS DNA” is about -0.1, and the highest 2% start at about 0.36. Many of the other results were omitted from the sample, so the highest values are more common in it than they were.

B1: Caulobacter ParB omega fusion; a variant is named by its letters at X, in order, B8GW30 (parent)
chain: MESVVVGEPGMSEGRRGLGRGLSALLGEVDAAPAQAPGEQLGGSREAPIEILQRNPDQPRRTFREEDLEDLSNSIREKGVLQPILVRPSPDTAGEYQIVAGERAWRAAQRAGLKTVPIMVRELDDLAVLEIGIIENVQRADLNVLEEALSYKVLMEKFERTQENIAQTIGKSXSHVANXMRLLXLPDEVQSYLVSGELTAXHARAIAAAADPVALAKQIIEGGLSVRETEALARKAPNLSAGKSKGGRPPRVKDTDTQALESDLSSVLGLDVSIDHRGSTGTLTITYATLEQLDDLCNRLTRGI

Variants of: B1
Test: one-hybrid fitness for binding NBS DNA (the Noc-binding site; scaled: cognate 1, non-cognate 0); higher = stronger binding
Conditions: with NBS DNA site
How it was run: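 In E. coli USO, a HIS3 reporter with its site placed 19 bp from the promoter was used to select Caulobacter ParB variants randomised at four specificity codons. Growth lasted 48 hours at 37°C on histidine-free M9 containing 0.1 mM IPTG and 5 mM 3-AT. Fitness was taken as the log change in variant-to-wild-type read ratio from Illumina sequencing of pre- and post-selection plasmids, rescaled between the non-cognate and cognate sites.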

Variant	one-hybrid fitness for binding NBS DNA
QLFV	≤ 0.2
PASW	≤ 0.2
QHPW	≤ 0.2
TKDT	≤ 0.2
KAAR	≤ 0.2
VHKI	≤ 0.2
VRNY	≤ 0.2
SPES	≤ 0.2
PIPY	≤ 0.2
DLRT	≤ 0.2
HALK	≤ 0.2
LKPH	≤ 0.2
ECKC	≤ 0.2
PADW	≤ 0.2
EYHR	≤ 0.2
CRTW	≤ 0.2
QTIT	0.522
QTPT	0.418
QAIT	0.291
QTPH	≤ 0.2
QSPT	0.276
QPPT	≤ 0.2
QTPP	≤ 0.2
QLIT	0.287
QCPT	0.382

Variant	one-hybrid fitness for binding NBS DNA
RCQW	≤ 0.2
IHRR	≤ 0.2
DHKR	≤ 0.2
QHVS	0.221
QHKR	1.03
NHKR	0.202
QHVP	≤ 0.2
QHVR	0.379
LTLF	≤ 0.2
YIRF	≤ 0.2
KAST	≤ 0.2
GTAV	≤ 0.2
DSRR	≤ 0.2
DCRR	0.416
KTDR	≤ 0.2
KTYR	≤ 0.2
KMRR	0.398
KTRR	0.541
KKYR	≤ 0.2
KMYR	≤ 0.2
KKDR	≤ 0.2
KMDR	≤ 0.2
DPRR	≤ 0.2
KKRR	0.47
QEHI	≤ 0.2

Variant	one-hybrid fitness for binding NBS DNA
GLEC	≤ 0.2
KISR	≤ 0.2
NLTF	≤ 0.2
IPIE	≤ 0.2
AYRA	≤ 0.2
LADD	≤ 0.2
DHMR	≤ 0.2
RSEM	≤ 0.2
KIPV	≤ 0.2
AVRD	≤ 0.2
ISPK	≤ 0.2
CECG	≤ 0.2
HLGA	≤ 0.2
KHQR	≤ 0.2
KHYR	≤ 0.2
KCRR	0.46
KQYR	≤ 0.2
KSRR	0.343
KPRR	≤ 0.2
KHRR	0.367
KQRR	0.416
NQRR	≤ 0.2
PLRA	≤ 0.2
YGEG	≤ 0.2
NPWT	≤ 0.2

Variant	one-hybrid fitness for binding NBS DNA
YGMG	≤ 0.2
ETAK	≤ 0.2
RFQF	≤ 0.2
NMWY	≤ 0.2
NYHG	≤ 0.2
ANWC	≤ 0.2
AQQE	≤ 0.2
RMKD	≤ 0.2
RMKP	≤ 0.2
RMKN	≤ 0.2
RMKS	0.598
RMKH	0.402
RSKH	0.357
RCKH	0.403
RPKH	≤ 0.2
RMVS	0.29
CHSP	≤ 0.2
DPDC	≤ 0.2
RVHH	≤ 0.2
RVHY	≤ 0.2
RVHS	0.461
RVAS	0.358
RVHD	≤ 0.2
RVHM	≤ 0.2
RVHN	≤ 0.2

Variant	one-hybrid fitness for binding NBS DNA
RVFT	0.271
RVAT	0.383
RVHR	0.484
RVHP	≤ 0.2
RVHT	0.487
GNNW	≤ 0.2
HSLW	≤ 0.2
SLMG	≤ 0.2
ACAR	≤ 0.2
KRNK	≤ 0.2
SCKG	≤ 0.2
SRHE	≤ 0.2
IGMS	≤ 0.2
LVKR	≤ 0.2
RVPT	≤ 0.2
RVRT	0.631
RVQP	≤ 0.2
RVQD	≤ 0.2
RVYT	0.357
RVQT	0.438
QQQI	≤ 0.2
DRRL	≤ 0.2
MTMS	≤ 0.2
RRCG	0.296
RRCD	≤ 0.2

Variant	one-hybrid fitness for binding NBS DNA
RRCN	0.248
RRCH	0.382
RRCP	≤ 0.2
RRCS	0.642
SSEH	≤ 0.2
RHQS	0.455
RTQD	≤ 0.2
RKQN	≤ 0.2
RSQD	≤ 0.2
RSQN	≤ 0.2
RHQH	≤ 0.2
RSQS	0.433
RTQS	0.459
RHQN	≤ 0.2
RKQS	0.543
RKQD	≤ 0.2
RTQH	≤ 0.2
YQLE	≤ 0.2
WLLP	≤ 0.2
PIRG	≤ 0.2
RLRW	≤ 0.2
TAYQ	≤ 0.2
ARIK	≤ 0.2
ACVN	≤ 0.2
VRHN	≤ 0.2

Variant	one-hybrid fitness for binding NBS DNA
IRAF	≤ 0.2
KMGK	≤ 0.2
VQSE	≤ 0.2
DNKI	≤ 0.2
DLTY	≤ 0.2
WNVE	≤ 0.2
RAQS	0.416
RDQS	≤ 0.2
RAQD	≤ 0.2
RLQS	0.382
RPQS	≤ 0.2
RMQN	≤ 0.2
RLQH	≤ 0.2
RLQP	≤ 0.2
RMQS	0.409
RMQH	≤ 0.2
RAQN	≤ 0.2
RCQS	0.474
PCVC	≤ 0.2
NLCG	≤ 0.2
TPCN	≤ 0.2
RCCC	≤ 0.2
VASN	≤ 0.2
HSTM	≤ 0.2
SDNA	≤ 0.2

Variant	one-hybrid fitness for binding NBS DNA
FLCR	≤ 0.2
WDPR	≤ 0.2
GLGG	≤ 0.2
RPGR	≤ 0.2
RSGH	≤ 0.2
RFGR	0.23
RSGP	≤ 0.2
RSGR	0.459
RCGR	0.523
HRAM	≤ 0.2
FIVS	≤ 0.2
DFTV	≤ 0.2
TCKT	≤ 0.2
TRRT	0.526
TRDT	≤ 0.2
TRYS	≤ 0.2
TRRS	0.38
TRKT	0.578
TRYT	0.334
TCNT	≤ 0.2
TRRN	≤ 0.2
TCRT	≤ 0.2
TRNT	0.459
TRVT	≤ 0.2
